# In PubChem BioAssay (EPA / NIEHS):
# Results filed as inconclusive are left out. Active and inactive are the calls of the source. Rule for the calls, unless noted: active = hit-call score of the fitted dose curve at least 0.9, where 1 is the maximum; inactive = score below 0.9.
# Experiments:
# [1] = target: Paired box protein Pax-6 (Homo sapiens) (UniProt P26367); experiment: ATG_Pax6_CIS: Attagene CIS-FACTORIAL HepG2 Assay for human Paired Box 6 (PAX6) (AID 2282956); settings: HepG2 CIS-FACTORIAL PAX6 reporter transcription, RNA readout; actives raise or lower the signal
# Procedure, shortened: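 Transient MRTU transfection of HepG2 → compound exposure 24 h → TriZol RNA, oligo(dT) RT → PCR, 6-FAM primer extension, HpaI cut → capillary electrophoresis; activity fitted both directions against DMSO.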
# [2] = ATG_PXRE_CIS: Attagene CIS-FACTORIAL HepG2 Assay for human Pregnane X Receptor Element (PXRE) (AID 2282957); settings: HepG2 Attagene CIS-FACTORIAL PXRE reporter, mRNA; actives raise or lower the signal
# Procedure, shortened: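 Transfect HepG2 with MRTUs (cis promoter elements); dose chemical, incubate 24 h; isolate RNA, RT with oligo(dT), PCR, 6-FAM label, HpaI cut, CE. Gain/loss fit vs DMSO.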
# [3] = ATG_PPRE_CIS: Attagene CIS-FACTORIAL HepG2 Assay for human Peroxisome Proliferator-activated Response Element (PPRE) (AID 2282958); settings: HepG2 PPRE cis-element reporter, Attagene transcription factor profiling; actives raise or lower the signal
# Procedure, shortened: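 Cells are first transfected transiently with the multiplexed reporter library, then dosed for 24 h. Total RNA is reverse-transcribed, amplified, fluorescently end-labeled and HpaI-cut before capillary electrophoresis; activity is fitted bidirectionally against DMSO controls.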
# [4] = ATG_Sox_CIS: Attagene CIS-FACTORIAL HepG2 Assay for human SRY-box transcription factor (SOX) (AID 2282960); settings: HepG2 Attagene cis-factorial SOX reporter, mRNA; actives raise or lower the signal
# Procedure, shortened: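 Transient MRTU transfection of HepG2; 24 h compound incubation; TriZol RNA, oligo(dT) RT, PCR, 6-FAM primer extension, HpaI cut, CE. Bidirectional fit, DMSO = baseline.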
# [5] = target: Transcription factor Sp1 (Homo sapiens) (UniProt P08047); experiment: ATG_Sp1_CIS: Attagene CIS-FACTORIAL HepG2 Assay for human Specificity Protein 1 (Sp1) (AID 2282961); settings: HepG2 Sp1 cis-reporter transcription, actives raise or lower the signal
# Procedure, shortened: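 Endogenous Sp1 activity was gauged in human liver HepG2 cells bearing transfected reporter units under a cis-regulating promoter. After 24 h dosing, reporter mRNA was quantified by RT-PCR with capillary electrophoresis, and activity fitted bidirectionally versus DMSO.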
# [6] = ATG_SREBP_CIS: Attagene CIS-FACTORIAL HepG2 Assay for human Sterol Regulatory Element Binding (SREBP) (AID 2282962); settings: HepG2 Attagene cis-factorial SREBP reporter, mRNA; actives raise or lower the signal
# Procedure, shortened: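 Transfected HepG2 (cis-regulated reporter library, endogenous TFs) → compound 24 h → total RNA → oligo(dT) RT → reporter-specific PCR → FAM primer extension, HpaI cut → CE fluorescence. Fit bidirectional vs DMSO.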
# [7] = target: Signal transducer and activator of transcription 3 (Homo sapiens) (UniProt P40763); experiment: ATG_STAT3_CIS: Attagene CIS-FACTORIAL HepG2 Assay for human Signal Transducer and Activator of Transcription 3 (STAT3) (AID 2282963); settings: HepG2, Attagene cis-factorial STAT3 reporter transcription; actives raise or lower the signal
# Procedure, shortened: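 HepG2 cells transiently transfected with cis-element-driven multiple reporter transcription units; after 24 h chemical exposure, reporter mRNA measured by RT-PCR, 6-FAM primer-extension labelling, HpaI digestion and capillary electrophoresis. Bidirectional fitting versus DMSO baseline.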
# [8] = ATG_TA_CIS: Attagene CIS-FACTORIAL HepG2 Assay for human TA Basal Promoter (AID 2282964); settings: HepG2 Attagene CIS-factorial TA basal promoter reporter; actives raise or lower the signal
# Procedure, shortened: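 Cis-factorial format in HepG2: reporters report endogenous factors, not chimeric Gal4 fusions. After 24 h treatment, reporter transcripts were measured by RT-PCR-capillary electrophoresis fluorescence, analysed bidirectionally versus DMSO.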
# [9] = ATG_TCF_b_cat_CIS: Attagene CIS-FACTORIAL HepG2 Assay for human T-Cell-Factor with beta-catenin (TCF/b-cat) (AID 2282965); settings: HepG2 TCF/beta-catenin cis-reporter transcription, actives raise or lower the signal
# Procedure, shortened: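 HepG2 cells transiently transfected with multiple cis-promoter-regulated reporter transcription units, so endogenous transcription factor activity is measured. Reporter mRNA read 24 hours after dosing by RT-PCR, fluorescent labelling and capillary electrophoresis; bidirectional fitting against DMSO.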
# [10] = ATG_TAL_CIS: Attagene CIS-FACTORIAL HepG2 Assay for human TAL Basal Promoter (AID 2282966); settings: HepG2 Attagene cis-factorial TAL promoter reporter; actives raise or lower the signal;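 note: background control endpoint measuring basal TAL promoter reporter mRNA not a specific factor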
# Procedure, shortened: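 Fluorescence of labelled reporter cDNA fragments, resolved by capillary electrophoresis, gave the readout. Human HepG2 liver cells carried transiently transfected cis-element reporter units and were treated for 24 hours; activity was fitted bidirectionally against DMSO.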
# [11] = ATG_TGFb_CIS: Attagene CIS-FACTORIAL HepG2 Assay for human Transforming Growth Factor (TGF) (AID 2282967); settings: HepG2 Attagene CIS TGFb reporter, mRNA transcription; actives raise or lower the signal
# Procedure, shortened: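 Multiplexed cis-reporter HepG2 system, 24 h treatment; mRNA induction read by fluorescence after RT-PCR and CE; DMSO negative control, bidirectional curve fitting.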
# [12] = ATG_VDRE_CIS: Attagene CIS-FACTORIAL HepG2 Assay for human Vitamin D Receptor Element (VDRE) (AID 2282968); settings: HepG2 VDRE cis-reporter transcription, actives raise or lower the signal
# Procedure, shortened: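 HepG2 cells transiently transfected with cis-element reporter units, dosed 24 h; reporter mRNA measured by RT-PCR, 6-FAM labeling, HpaI digestion and capillary electrophoresis. Activity fitted bidirectionally against DMSO baseline.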
# [13] = target: X-box-binding protein 1 (Homo sapiens) (UniProt P17861); experiment: ATG_Xbp1_CIS: Attagene CIS-FACTORIAL HepG2 Assay for human X-box Binding Protein 1 (XBP1) (AID 2282972); settings: HepG2 XBP1 cis-element reporter, Attagene multiplex; actives raise or lower the signal
# Procedure, shortened: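 HepG2, transient MRTU transfection (cis-promoter driven), 24 h compound exposure. Total RNA → oligo(dT) RT → PCR → 6-FAM labeling → HpaI cut → CE. Bidirectional fit vs DMSO.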
# [14] = target: Estrogen-related receptor gamma (Homo sapiens) (UniProt P62508); experiment: ATG_ERRg_TRANS: Attagene TRANS-FACTORIAL HepG2 Assay for human Estrogen-Related Receptor gamma (ERRg) (AID 2282977; active = hit-call score of the fitted dose curve at least 0.9, where 1 is the maximum;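 note: hits increase reporter signal over DMSO so potencies reflect activators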); settings: HepG2 Attagene TRANS reporter, ERRg transactivation
# Procedure, shortened: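 HepG2 cells transiently transfected with multiplexed GAL4-UAS reporter units and chimeric NR-Gal4 constructs were exposed to test chemicals for 24 h. Reporter mRNA was measured by RT-PCR, 6-FAM primer extension, HpaI digestion and capillary electrophoresis; gain-of-signal versus DMSO.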
# [15] = target: Glucocorticoid receptor (Homo sapiens) (UniProt P04150); experiment: ATG_GR_TRANS: Attagene TRANS-FACTORIAL HepG2 Assay for human Glucocorticoid Receptor (GR) (AID 2282978; active = hit-call score of the fitted dose curve at least 0.9, where 1 is the maximum;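 note: activators score as hits since higher reporter transcript over DMSO is fitted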); settings: HepG2 Attagene TRANS GR reporter, mRNA transcription
# Procedure, shortened: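 In this trans-factorial format, exogenous NR-GAL4 chimeric proteins in transfected HepG2 cells regulate GAL4-UAS reporter transcription. After 24 h treatment, reporter mRNA induction relative to DMSO is read by RT-PCR and capillary electrophoresis.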
# [16] = ATG_M_19_TRANS: Attagene TRANS-FACTORIAL HepG2 Assay for M19 Transcription Factor (Internal Marker) (AID 2282974; active = hit-call score of the fitted dose curve at least 0.9, where 1 is the maximum); settings: HepG2 Attagene TRANS-FACTORIAL M19 internal marker reporter
# Procedure, shortened: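 Cells: human HepG2, transiently transfected with multiplexed reporter transcription units. Exposure: 24 h. Detection: RT-PCR of reporter mRNA with capillary electrophoresis. Analysis: gain-of-signal vs DMSO.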
# [17] = target: Steroid hormone receptor ERR1 (Homo sapiens) (UniProt P11474); experiment: ATG_ERRa_TRANS: Attagene TRANS-FACTORIAL HepG2 Assay for human Estrogen-Related Receptor alpha (ERRa) (AID 2282971; active = hit-call score of the fitted dose curve at least 0.9, where 1 is the maximum); settings: HepG2 Attagene TRANS reporter, ERRa transactivation
# Procedure, shortened: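 Reporter transcript induction was quantified by RT-PCR and capillary electrophoresis of FAM-labelled, HpaI-cut products after 24 h treatment of HepG2 cells carrying transiently transfected GAL4-UAS reporter units and an exogenous ERRa-Gal4 fusion; activity scored as increase over DMSO.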
# [18] = target: Bile acid receptor (Homo sapiens) (UniProt Q96RI1); experiment: ATG_FXR_TRANS: Attagene TRANS-FACTORIAL HepG2 Assay for Farnesoid X Receptor (FXR) (AID 2282979; active = hit-call score of the fitted dose curve at least 0.9, where 1 is the maximum;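 note: hits raise reporter mRNA above DMSO so AC50 marks FXR activation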); settings: HepG2 Attagene TRANS FXR-GAL4 reporter transcription
# Procedure, shortened: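 Transient transfection of HepG2 with multiplexed GAL4-UAS reporter units; exogenous FXR-GAL4 chimera. Dose 24 h → TriZol RNA → oligo(dT) RT → PCR, 6-FAM primer extension, HpaI cut → CE. Gain vs DMSO.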
# [19] = target: Nuclear receptor subfamily 1 group I member 3 (Homo sapiens) (UniProt Q14994); experiment: ATG_CAR_TRANS: Attagene TRANS-FACTORIAL HepG2 Assay for human Constitutive Androstane Receptor (CAR) (AID 2282969; active = hit-call score of the fitted dose curve at least 0.9, where 1 is the maximum;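 note: activators raise reporter mRNA above DMSO so AC50 marks induction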); settings: HepG2 Attagene TRANS-FACTORIAL CAR reporter
# Procedure, shortened: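 HepG2 cells transiently transfected with multiplexed GAL4-UAS reporter units expressing chimeric NR-Gal4 proteins; compound exposure 24 h. Reporter mRNA measured by RT-PCR, 6-FAM labelling, HpaI digestion and capillary electrophoresis; gain-of-signal fitted against DMSO baseline.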
# Sequence of Estrogen-related receptor gamma (Homo sapiens) (P62508 whole entry, looked up, the tested form may be a part): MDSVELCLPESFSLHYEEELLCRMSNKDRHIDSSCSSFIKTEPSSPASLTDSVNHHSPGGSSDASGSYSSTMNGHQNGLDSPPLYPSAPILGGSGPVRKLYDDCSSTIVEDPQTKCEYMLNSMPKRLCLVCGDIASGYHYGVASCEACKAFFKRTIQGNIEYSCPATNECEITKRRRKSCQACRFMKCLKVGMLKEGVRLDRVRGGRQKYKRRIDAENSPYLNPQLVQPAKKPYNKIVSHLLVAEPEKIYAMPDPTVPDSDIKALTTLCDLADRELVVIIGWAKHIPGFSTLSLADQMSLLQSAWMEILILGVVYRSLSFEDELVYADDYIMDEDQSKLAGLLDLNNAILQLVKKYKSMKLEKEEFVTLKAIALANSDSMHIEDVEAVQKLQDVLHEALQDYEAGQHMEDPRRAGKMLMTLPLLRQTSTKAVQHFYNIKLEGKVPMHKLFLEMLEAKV
# Sequence of Signal transducer and activator of transcription 3 (Homo sapiens) (P40763 whole entry, looked up): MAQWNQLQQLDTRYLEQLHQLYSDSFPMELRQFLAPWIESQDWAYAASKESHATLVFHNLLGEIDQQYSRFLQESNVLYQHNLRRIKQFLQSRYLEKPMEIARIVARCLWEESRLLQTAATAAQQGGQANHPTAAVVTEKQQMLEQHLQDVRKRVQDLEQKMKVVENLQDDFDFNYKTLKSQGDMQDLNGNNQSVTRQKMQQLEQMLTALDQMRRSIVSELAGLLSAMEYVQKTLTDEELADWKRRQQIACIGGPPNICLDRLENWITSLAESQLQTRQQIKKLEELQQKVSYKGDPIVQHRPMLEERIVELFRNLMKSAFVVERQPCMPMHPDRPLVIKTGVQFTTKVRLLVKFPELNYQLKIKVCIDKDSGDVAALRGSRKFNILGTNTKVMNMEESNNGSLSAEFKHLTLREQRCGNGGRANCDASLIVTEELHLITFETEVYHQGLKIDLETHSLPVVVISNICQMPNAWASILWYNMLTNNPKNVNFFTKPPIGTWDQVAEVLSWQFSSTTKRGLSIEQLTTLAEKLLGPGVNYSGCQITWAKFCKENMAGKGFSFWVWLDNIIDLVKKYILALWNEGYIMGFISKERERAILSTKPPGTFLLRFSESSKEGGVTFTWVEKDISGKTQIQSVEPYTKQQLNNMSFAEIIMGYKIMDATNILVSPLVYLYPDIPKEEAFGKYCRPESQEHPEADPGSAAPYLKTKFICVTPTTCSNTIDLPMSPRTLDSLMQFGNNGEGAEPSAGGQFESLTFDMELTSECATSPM
# Sequence of Bile acid receptor (Homo sapiens) (Q96RI1 whole entry, looked up, the tested form may be a part): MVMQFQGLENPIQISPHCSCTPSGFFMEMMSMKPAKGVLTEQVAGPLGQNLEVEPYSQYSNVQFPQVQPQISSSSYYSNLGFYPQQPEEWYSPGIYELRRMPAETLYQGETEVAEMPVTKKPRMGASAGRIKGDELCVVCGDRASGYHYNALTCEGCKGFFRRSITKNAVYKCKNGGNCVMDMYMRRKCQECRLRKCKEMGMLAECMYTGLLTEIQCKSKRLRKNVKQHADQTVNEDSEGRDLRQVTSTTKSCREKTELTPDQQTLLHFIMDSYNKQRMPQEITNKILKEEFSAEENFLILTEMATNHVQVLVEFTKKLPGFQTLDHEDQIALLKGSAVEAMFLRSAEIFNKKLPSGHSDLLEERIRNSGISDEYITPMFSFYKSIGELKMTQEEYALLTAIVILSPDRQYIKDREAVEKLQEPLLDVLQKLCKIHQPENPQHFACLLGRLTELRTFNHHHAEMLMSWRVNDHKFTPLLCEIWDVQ
# Sequence of Paired box protein Pax-6 (Homo sapiens) (P26367 whole entry, looked up): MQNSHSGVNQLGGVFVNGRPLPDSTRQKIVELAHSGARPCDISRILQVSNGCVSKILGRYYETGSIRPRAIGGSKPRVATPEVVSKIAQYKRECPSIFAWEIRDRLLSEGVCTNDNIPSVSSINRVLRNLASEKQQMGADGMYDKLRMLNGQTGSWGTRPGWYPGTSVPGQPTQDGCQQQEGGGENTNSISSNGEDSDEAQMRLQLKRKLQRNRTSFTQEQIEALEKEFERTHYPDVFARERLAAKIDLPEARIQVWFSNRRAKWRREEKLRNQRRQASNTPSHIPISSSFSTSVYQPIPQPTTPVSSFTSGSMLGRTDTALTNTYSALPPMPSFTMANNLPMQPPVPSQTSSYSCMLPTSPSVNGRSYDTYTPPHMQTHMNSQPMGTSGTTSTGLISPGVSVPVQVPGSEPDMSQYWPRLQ
# Sequence of X-box-binding protein 1 (Homo sapiens) (P17861 whole entry, looked up): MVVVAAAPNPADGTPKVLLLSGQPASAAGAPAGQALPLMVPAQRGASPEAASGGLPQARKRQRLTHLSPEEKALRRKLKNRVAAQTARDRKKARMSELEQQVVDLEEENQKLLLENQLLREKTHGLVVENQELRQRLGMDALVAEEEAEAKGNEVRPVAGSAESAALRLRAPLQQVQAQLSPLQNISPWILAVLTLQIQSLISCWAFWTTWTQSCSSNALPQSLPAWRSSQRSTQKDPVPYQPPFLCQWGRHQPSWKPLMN
# Sequence of Transcription factor Sp1 (Homo sapiens) (P08047 whole entry, looked up): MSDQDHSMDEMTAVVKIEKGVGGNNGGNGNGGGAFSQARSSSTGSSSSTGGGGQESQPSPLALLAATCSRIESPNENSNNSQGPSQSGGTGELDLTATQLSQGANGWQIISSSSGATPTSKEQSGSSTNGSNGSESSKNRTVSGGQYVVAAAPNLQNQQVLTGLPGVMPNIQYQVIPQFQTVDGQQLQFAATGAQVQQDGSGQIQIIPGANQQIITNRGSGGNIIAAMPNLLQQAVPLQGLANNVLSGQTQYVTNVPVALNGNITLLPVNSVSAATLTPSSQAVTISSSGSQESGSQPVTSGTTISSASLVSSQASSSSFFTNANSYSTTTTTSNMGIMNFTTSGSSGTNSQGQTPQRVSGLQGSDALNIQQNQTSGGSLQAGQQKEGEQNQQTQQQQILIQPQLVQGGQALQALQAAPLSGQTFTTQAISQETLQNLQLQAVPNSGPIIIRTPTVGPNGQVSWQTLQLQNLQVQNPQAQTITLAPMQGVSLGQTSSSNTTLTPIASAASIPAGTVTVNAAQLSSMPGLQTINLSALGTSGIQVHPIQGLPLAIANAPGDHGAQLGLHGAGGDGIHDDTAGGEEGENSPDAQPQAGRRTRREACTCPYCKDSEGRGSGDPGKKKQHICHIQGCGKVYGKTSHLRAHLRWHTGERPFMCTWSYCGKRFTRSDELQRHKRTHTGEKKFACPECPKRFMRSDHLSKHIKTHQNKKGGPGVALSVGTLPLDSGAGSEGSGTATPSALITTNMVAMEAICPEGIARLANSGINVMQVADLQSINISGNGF
# Sequence of Glucocorticoid receptor (Homo sapiens) (P04150 whole entry, looked up, the tested form may be a part): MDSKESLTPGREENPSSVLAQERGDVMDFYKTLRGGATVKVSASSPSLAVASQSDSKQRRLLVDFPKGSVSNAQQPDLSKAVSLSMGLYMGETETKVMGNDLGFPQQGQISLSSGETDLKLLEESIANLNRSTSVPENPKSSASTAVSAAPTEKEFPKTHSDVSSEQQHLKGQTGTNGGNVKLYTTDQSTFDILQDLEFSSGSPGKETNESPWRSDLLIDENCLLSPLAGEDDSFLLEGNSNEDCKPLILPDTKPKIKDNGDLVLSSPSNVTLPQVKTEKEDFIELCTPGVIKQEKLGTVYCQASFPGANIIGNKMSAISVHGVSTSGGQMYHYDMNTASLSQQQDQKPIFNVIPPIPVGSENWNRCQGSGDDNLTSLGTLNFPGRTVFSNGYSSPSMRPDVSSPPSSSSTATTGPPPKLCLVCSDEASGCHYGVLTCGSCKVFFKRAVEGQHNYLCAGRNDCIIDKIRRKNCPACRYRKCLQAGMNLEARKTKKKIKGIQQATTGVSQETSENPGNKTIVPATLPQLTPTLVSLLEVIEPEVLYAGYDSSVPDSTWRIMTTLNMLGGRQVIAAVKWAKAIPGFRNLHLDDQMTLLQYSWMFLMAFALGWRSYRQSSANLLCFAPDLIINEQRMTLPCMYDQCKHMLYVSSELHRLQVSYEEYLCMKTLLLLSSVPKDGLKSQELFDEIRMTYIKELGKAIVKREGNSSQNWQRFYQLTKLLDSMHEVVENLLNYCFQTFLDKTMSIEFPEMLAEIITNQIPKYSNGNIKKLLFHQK
# Sequence of Steroid hormone receptor ERR1 (Homo sapiens) (P11474 whole entry, looked up, the tested form may be a part): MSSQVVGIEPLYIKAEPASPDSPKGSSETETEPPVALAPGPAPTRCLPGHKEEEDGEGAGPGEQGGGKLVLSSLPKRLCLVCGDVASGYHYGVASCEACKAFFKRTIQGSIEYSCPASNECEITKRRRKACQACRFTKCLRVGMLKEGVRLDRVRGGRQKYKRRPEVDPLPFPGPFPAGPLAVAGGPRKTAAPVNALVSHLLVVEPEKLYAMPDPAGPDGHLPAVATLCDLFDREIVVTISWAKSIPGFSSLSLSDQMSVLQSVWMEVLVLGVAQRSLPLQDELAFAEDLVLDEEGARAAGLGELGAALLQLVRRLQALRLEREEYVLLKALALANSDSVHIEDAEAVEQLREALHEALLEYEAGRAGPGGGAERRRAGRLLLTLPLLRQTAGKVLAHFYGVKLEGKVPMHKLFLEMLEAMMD
# Sequence of Nuclear receptor subfamily 1 group I member 3 (Homo sapiens) (Q14994 whole entry, looked up, the tested form may be a part): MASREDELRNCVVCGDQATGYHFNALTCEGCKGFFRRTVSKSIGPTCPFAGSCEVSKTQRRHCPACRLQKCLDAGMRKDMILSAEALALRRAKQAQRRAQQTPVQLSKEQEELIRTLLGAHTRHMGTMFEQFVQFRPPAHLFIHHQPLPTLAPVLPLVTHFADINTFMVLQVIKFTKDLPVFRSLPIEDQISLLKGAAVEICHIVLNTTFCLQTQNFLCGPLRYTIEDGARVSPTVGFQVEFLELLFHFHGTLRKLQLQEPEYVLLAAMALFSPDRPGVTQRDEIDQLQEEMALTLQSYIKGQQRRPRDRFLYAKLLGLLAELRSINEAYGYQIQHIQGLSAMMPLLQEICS
compound,measurement,setting,value
O=c1[nH]c2ccc(S(=O)CCN3CCC(Cc4ccc(F)cc4)CC3)cc2o1 (stereo not drawn),AC50,[1],73 µM (active)
same,AC50,[2],26.3 µM (active)
same,outcome,[3],inactive
same,AC50,[4],66.5 µM (active)
same,outcome,[5],inactive
same,AC50,[6],31.2 µM (active)
same,outcome,[7],inactive
same,outcome,[8],inactive
same,outcome,[9],inactive
same,outcome,[10],inactive
same,outcome,[11],inactive
same,AC50,[12],55.1 µM (active)
same,AC50,[13],71.1 µM (active)
same,outcome,[14],inactive
same,outcome,[15],inactive
O=C1OC(=O)C2C3C=CC(C3)C12 (stereo not drawn),outcome,[1],inactive
same,outcome,[2],inactive
same,outcome,[3],inactive
same,outcome,[4],inactive
same,outcome,[5],inactive
same,outcome,[6],inactive
same,outcome,[7],inactive
same,outcome,[8],inactive
same,outcome,[9],inactive
same,outcome,[10],inactive
same,outcome,[11],inactive
same,outcome,[12],inactive
same,outcome,[13],inactive
same,outcome,[16],inactive
CCCCC(CC)COC(=O)c1ccc(C(=O)OCC(CC)CCCC)cc1 (stereo not drawn),outcome,[1],inactive
same,AC50,[2],63 µM (active)
same,outcome,[3],inactive
same,outcome,[4],inactive
same,outcome,[5],inactive
same,outcome,[6],inactive
same,outcome,[7],inactive
same,outcome,[8],inactive
same,outcome,[9],inactive
same,outcome,[10],inactive
same,outcome,[11],inactive
same,outcome,[17],inactive
same,outcome,[13],inactive
same,outcome,[18],inactive
COc1cccc(-c2ccc(/C=C\CN3CCCCCC3)cc2Cl)c1,outcome,[1],inactive
same,AC50,[2],3.67 µM (active)
same,outcome,[3],inactive
same,outcome,[4],inactive
same,outcome,[5],inactive
same,AC50,[6],20.5 µM (active)
same,outcome,[7],inactive
same,outcome,[8],inactive
same,outcome,[10],inactive
same,outcome,[11],inactive
same,AC50,[12],6.94 µM (active)
same,outcome,[19],inactive
same,outcome,[13],inactive
same,outcome,[16],inactive
same,outcome,[14],inactive
same,outcome,[15],inactive
same,outcome,[18],inactive
COC(=O)c1c(Cl)c(Cl)c(C(=O)OC)c(Cl)c1Cl,outcome,[1],inactive
same,AC50,[2],25.8 µM (active)
same,outcome,[3],inactive
same,outcome,[4],inactive
same,outcome,[5],inactive
same,outcome,[6],inactive
same,outcome,[7],inactive
same,outcome,[8],inactive
same,outcome,[10],inactive
same,outcome,[11],inactive
same,outcome,[12],inactive
same,outcome,[17],inactive
same,outcome,[13],inactive
same,outcome,[16],inactive
same,outcome,[14],inactive
same,outcome,[18],inactive
CCCCCCCCCCCCCCCO,outcome,[1],inactive
same,outcome,[2],inactive
same,outcome,[3],inactive
same,outcome,[4],inactive
same,outcome,[5],inactive
same,outcome,[6],inactive
same,outcome,[7],inactive
same,outcome,[8],inactive
same,outcome,[9],inactive
same,outcome,[10],inactive
same,outcome,[11],inactive
same,outcome,[12],inactive
same,outcome,[13],inactive
same,outcome,[18],inactive
Fc1ccccc1[C@@H](F)COC1CCC(Nc2ncnc3[nH]ncc23)CC1 (stereo partly drawn),outcome,[1],inactive
same,AC50,[2],25.4 µM (active)
same,AC50,[3],4.79 µM (active)
same,outcome,[4],inactive
same,AC50,[5],168 µM (active)
same,AC50,[6],4.65 µM (active)
same,outcome,[7],inactive
same,AC50,[8],4.57 µM (active)
same,outcome,[9],inactive
same,outcome,[10],inactive
same,outcome,[11],inactive
same,AC50,[12],26 µM (active)
same,outcome,[13],inactive
same,outcome,[16],inactive
same,AC50,[18],25.6 µM (active)
CC(C)CCO,outcome,[1],inactive
same,outcome,[2],inactive
same,outcome,[3],inactive
same,outcome,[4],inactive
same,outcome,[5],inactive
same,outcome,[6],inactive
same,outcome,[7],inactive
same,outcome,[8],inactive
same,outcome,[10],inactive
same,outcome,[11],inactive
same,outcome,[12],inactive
same,outcome,[13],inactive
same,outcome,[16],inactive
